Measured values published in PubChem BioAssay (NCATS).
Records with an inconclusive call do not appear. The source made the active and inactive calls. Calls come from the whole dose curve; as a rule, active = well fitted cell-killing curve with a large enough effect; inconclusive = small, poorly fitted or top-dose-only effect, or effect the other way; inactive = no such curve, though single readings can be large or run the other way.

test: Quantitative High-Throughput drug screen in 47 multiple myeloma cell lines against the NCATS MIPE library collection: KMS21BM_JCRB cell viability assay (AID 1918974); conditions: ATP luminescence, 48 h; viability: at 45.8 µM
Source text: PI: Beverly A. Mock Ph.D.
Laboratory of Cancer Biology and Genetics,
Center for Cancer Research, National Cancer Institute,
National Institute of Health, Bethesda, Maryland
Drug resistance and disease progression are common in multiple myeloma (MM) patients, underscoring the need for new therapeutic combinations. […] We hypothesized that effective combinations would reduce MYC expression and enhance p16 activity. […] These preclinical data identify potentially useful drug combinations for evaluation in drug-resistant MM and reveal potential mechanisms of combined drug sensitivity.
Described herein is the primary MIPE qHTS used to cherrypick compounds. Validated compounds were then further tested for potential synergistic activiy.
[1] Peat TJ, Gaikwad SM, Dubois W, Gyabaah-Kessie N, Zhang S, Gorjifard S, Phyo Z, Andres M, Hughitt VK, Simpson RM, Miller MA, Girvin AT, Taylor A, Williams D, D'Antonio N, Zhang Y, Rajagopalan A, Flietner E, Wilson K, Zhang X, Shinn P, Klumpp-Thomas C, McKnight C, Itkin Z, Chen L, Kazandijian D, Zhang J, Michalowski AM, Simmons JK, Keats J, Thomas CJ, Mock BA. Drug combinations identified by high-throughput screening promote cell cycle transition and upregulate Smad pathways in myeloma. Cancer Lett. 2023 Aug 1;568:216284. doi: 10.1016/j.canlet.2023.216284. Epub 2023 Jun 24. PMID: 37356470; PMCID: PMC10408729.
SEQUENCE No. (e.g., 1, 2, 3, etc.); […] (e.g., Cells, Incubation, Reagent, etc.); VALUE and DESCRIPTION.
1; Cells; 5 uL; white, solid bottom 1536-well Greiner assay plate.
2; Compounds; 23 nL; Kalypsis pin tool (Wako USA) equipped with a 1536-well pin head to transfer to the assay plates.
3; Incubation; 48 hours; 37C incubation.
4; Reagent;5uL; CellTiter Glo (Promega).
5; Detector; 425V; Luminescence; Viewlux PerkinElmer.
NOTES (numbers refer to Sequence numbers above)
1. The cell-based screening methods employed in this study were like those previously published. Briefly, the corresponding myeloma cell lines were screened in 1,536-well plates with 500 cells, 5-uL per well for inhibition of cell viability (assessed by measuring ATP levels with CellTiterGlo).
2. NCATS MIPE 4.0 library of approved and investigational drugs were added using the Kalypsis pin tool. Wells treated with DMSO only for 100% viability and media only wells for 0% viability were used as controls.
3. The assay plates were covered and incubated for 48 hours in a 37C, 5% CO2 incubator with controlled humidity.
4. After 48 hours, CellTilter-GloTM luminescent substrate mix (Promega) reagent was added to the assay plate and plates we incubated for 5 min at room temperature.
5. Signal was measured as median relative luminescence units on a ViewLux (PerkinElmer) multiplate reader.
[1] Heske CM, Davis MI, Baumgart JT, Wilson K, Gormally MV, Chen L, Zhang X, Ceribelli M, Duveau DY, Guha R, Ferrer M, Arnaldez FI, Ji J, Tran HL, Zhang Y, Mendoza A, Helman LJ, Thomas CJ. Matrix Screen Identifies Synergistic Combination of PARP Inhibitors and Nicotinamide Phosphoribosyltransferase (NAMPT) Inhibitors in Ewing Sarcoma. Clin Cancer Res. 2017 Dec 1;23(23):7301-7311. doi: 10.1158/1078-0432.CCR-17-1121. Epub 2017 Sep 12. PMID: 28899971; PMCID: PMC6636827.
Potency is the fitted concentration of half-maximal effect.

Row | SMILES | viability | Potency
1 | CC(=Cc1csc(C)n1)[C@@H]1C[C@H]2O[C@]2(C)CCC[C@H](C)[C@@H](O)[C@@H](C)C(=O)C(C)(C)[C@@H](O)CC(=O)O1 | 80.2% (active) | –
2 | CC(C)N[C@@H]1CCn2c(=O)[nH]c3cccc(c32)[C@@H]1O | – | 0.833 µM (active)
3 | O=C(N[C@H]1CN2CCC1CC2)c1ccc(Cl)cc1 | – | 37.2 µM (active)
4 | CC(C)[C@H]1C(=O)N[C@H](CO)Cc2c[nH]c3cccc(c23)N1C | – | inactive
5 | O=c1[nH]c2ccccc2n1C1CCN(Cc2ccc(-c3[nH]c4cc5ncnc5cc4nc3-c3ccccc3)cc2)CC1 | – | 16.6 µM (active)
6 | CN1CCN(c2ccc([N+](=O)[O-])c3no[n+]([O-])c23)CC1 | – | 8.33 µM (active)
7 | C[C@@H]1CC[C@@]2(OC1)O[C@H]1C[C@H]3[C@@H]4CC=C5C[C@@H](O[C@@H]6O[C@H](CO)[C@@H](O[C@@H]7O[C@@H](C)[C@H](O)[C@@H](O)[C@@H]7O)[C@H](O)[C@@H]6O[C@@H]6O[C@@H](C)[C@H](O)[C@@H](O)[C@@H]6O)CC[C@]5(C)[C@@H]4CC[C@]3(C)[C@@H]1[C@H]2C | – | 1.48 µM (active)
8 | Cc1c(C(=O)Nc2cccc(C(F)(F)F)c2)cc(-c2ccccc2)n1CCCN1CCOCC1 | – | 18.7 µM (active)
9 | O=C(Nc1ccncc1)C(=O)c1cn(Cc2ccc(Cl)cc2)c2ccccc12 | – | 0.0074 µM (active)
10 | CC(=O)N(C)c1cccc(-c2ccnc3c(C(=O)c4cccs4)cnn23)c1 | – | inactive
11 | C[C@@H]1CC[C@H]2[C@@H](C)C(=O)O[C@@H]3O[C@@]4(C)CC[C@H]1[C@]32OO4 | – | inactive
12 | CCOC(=O)Nc1ccc(NCc2ccc(F)cc2)cc1N | – | inactive
13 | C[C@@H]1O[C@@H](O[C@@H]2C=C3CC[C@@H]4[C@@H](CC[C@]5(C)[C@H](c6ccc(=O)oc6)CC[C@@]45O)[C@@]3(C)CC2)[C@H](O)[C@H](O)[C@H]1O | – | 0.0264 µM (active)
14 | COc1ccc2c(c1)CN(C)CC2c1ccc(Cl)c(Cl)c1 (stereo not given) | – | 4.18 µM (active)
15 | CC1=NN=C(c2ccc(N)cc2)c2cc3c(cc2C1)OCO3 | – | 14.8 µM (active)
16 | COc1ccc(N(C(=O)Oc2c(C)cccc2C)c2ccnc(Nc3ccc(N4CCN(C)CC4)cc3)n2)c(OC)c1 | – | 0.235 µM (active)
17 | CCNC(=O)CC1N=C(c2ccc(Cl)cc2)c2cc(OC)ccc2-n2c(C)nnc21 (stereo not given) | – | 5.9 µM (active)
18 | COCC1(CO)C(=O)C2CCN1CC2 (stereo not given) | – | 4.18 µM (active)
19 | CC(C)[C@]12O[C@@H]1[C@@H]1O[C@]13[C@]1(O[C@H]1C[C@@H]1C4=C(CC[C@@]13C)C(=O)OC4)[C@H]2O | – | inactive
20 | C[C@]12CC[C@H](O)CC1=CC[C@H]1[C@H]3CCC(=O)[C@@]3(C)CC[C@@H]12 | – | 11.8 µM (active)
21 | O=[N+]([O-])c1ncc[nH]1 | – | inactive
22 | O=c1[nH]c2ccc(Cl)cc2c(N[C@@H]2CN3CCC2CC3)c1-c1nc2ccccc2[nH]1 | – | 0.0264 µM (active)
23 | Cc1ccccc1-n1c(Cn2cnc3c(N)ncnc32)nc2cccc(C)c2c1=O | – | 0.235 µM (active)
24 | CC(C)(O)C=CC(=O)[C@](C)(O)[C@H]1[C@H](O)C[C@]2(C)[C@@H]3CC=C4[C@@H](C=C(O)C(=O)C4(C)C)[C@]3(C)C(=O)C[C@@]12C | – | 0.0148 µM (active)
25 | C=C1C[C@H]2[C@H]3CCC(=O)[C@@]3(C)CC[C@@H]2[C@@]2(C)C=CC(=O)C=C12 | – | 14.8 µM (active)
